# ± gives the standard deviation of the averaged measurements.
# Legend:
# [1] = test system: DLD1; assay: cell viability (CellTiter-Glo) relative to plate median (fraction of plate median); higher = more viable cells; conditions: 5 µM; treatment time 24 h; reporter: 7TFP
# Outline: (§1)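 Colorectal cancer lines with stably integrated lentiviral TCF/Wnt firefly luciferase reporters received library compounds at a final 5 µM, 24 h after seeding into 384-well plates, for a 24 h exposure. Reported figures are plate-median-normalised firefly luciferase or CellTiterGlo luminescence per well. They average two independent replicates.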
# [2] = test system: HCT116; assay: as above; conditions: 5 µM; treatment time 24 h; reporter: TCF4/Wnt
# Outline: as §1
# [3] = test system: SW480; assay: as above; conditions: 5 µM; treatment time 24 h; reporter: 7TFP
# Outline: as §1
# [4] = test system: DLD1; assay: TCF/Wnt firefly luciferase reporter signal relative to plate median (fraction of plate median); higher = higher Wnt reporter signal; conditions: 5 µM; treatment time 24 h; reporter: 7TFP
# Outline: as §1
# [5] = test system: SW480; assay: as above; conditions: 5 µM; treatment time 24 h; reporter: 7TFP
# Outline: as §1
# [6] = test system: DLD1; assay: cell viability (CellTiter-Glo) relative to plate median (fraction of plate median); higher = more viable cells; conditions: 10 µM, treatment time 24 h
# Outline: (§2)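 Each value averages two independent replicates in which the well signal was normalised to the plate median (webcellHTS2, additive, without log transformation). The signal was firefly luciferase or CellTiterGlo luminescence, read on parallel plates with a Tecan F500. The cells were colorectal cancer lines with stable lentiviral TCF/Wnt firefly luciferase reporters in 384-well plates, dosed 24 h after seeding with kinase inhibitor library compounds at a final 10 µM for 24 h.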
# [7] = test system: HCT116; assay: as above; conditions: 10 µM; treatment time 24 h; reporter: TCF4/Wnt
# Outline: as §2
# [8] = test system: SW480; assay: as above; conditions: 10 µM; treatment time 24 h; reporter: 7TFP
# Outline: as §2
# [9] = test system: DLD1; assay: TCF/Wnt firefly luciferase reporter signal relative to plate median (fraction of plate median); higher = higher Wnt reporter signal; conditions: 10 µM, treatment time 24 h
# Outline: as §2
# [10] = test system: HCT116; assay: as above; conditions: 10 µM; treatment time 24 h; reporter: TCF4/Wnt
# Outline: as §2
# [11] = test system: SW480; assay: as above; conditions: 10 µM; treatment time 24 h; reporter: 7TFP
# Outline: as §2
smiles,measurement,setting,value
"C[C@]12CCC[C@H](O1)c1c(cc3c(c1O)C(=O)c1c(O)cc(O)cc1C3=O)O2 [Averufin (Isoform A, Compound ID 7507)]",cell viability,[1],1.01 ± 0.12
same,cell viability,[2],1.05 ± 0.14
same,cell viability,[3],1.04 ± 0.088
same,TCF/Wnt firefly luciferase reporter signal,[4],0.896 ± 0.16
same,TCF/Wnt firefly luciferase reporter signal,[5],0.972 ± 0.083
CN(C)/N=N/c1[nH]cnc1C(N)=O,cell viability,[1],0.982 ± 0.015
same,cell viability,[2],0.986 ± 0.02
same,cell viability,[3],0.971 ± 0.0099
same,TCF/Wnt firefly luciferase reporter signal,[4],1.06 ± 0.11
same,TCF/Wnt firefly luciferase reporter signal,[5],1.06 ± 0.11
"CC(=O)c1oc2cc3[nH]c(=O)cc(C)c3cc2c1C [2-Acetyl-3,5-dimethylfuro[3,2-g]quinolin-7-one (VFT-05)]",cell viability,[1],0.8435 ± 0.0035
same,cell viability,[2],0.998 ± 0.059
same,cell viability,[3],0.885 ± 0.0092
same,TCF/Wnt firefly luciferase reporter signal,[4],0.8825 ± 0.0035
same,TCF/Wnt firefly luciferase reporter signal,[5],0.979 ± 0.072
NS(=O)(=O)c1cc2c(cc1Cl)NCNS2(=O)=O,cell viability,[1],0.988 ± 0.1
same,cell viability,[2],1.02
same,cell viability,[3],1.04 ± 0.042
same,TCF/Wnt firefly luciferase reporter signal,[4],1.15 ± 0.071
same,TCF/Wnt firefly luciferase reporter signal,[5],1.1 ± 0.028
Cc1c(NC(=O)OC[C@@H]2COCCN2)cn2ncnc(Nc3ccc4c(cnn4Cc4cccc(F)c4)c3)c12,cell viability,[6]; reporter: 7TFP,1.04
same,cell viability,[6]; reporter: TCF4/Wnt,0.97 ± 0.17
same,cell viability,[7],1.13 ± 0.22
same,cell viability,[8],1.01 ± 0.092
same,TCF/Wnt firefly luciferase reporter signal,[9]; reporter: 7TFP,1.27 ± 0.099
same,TCF/Wnt firefly luciferase reporter signal,[9]; reporter: TCF4/Wnt,1.32 ± 0.2
same,TCF/Wnt firefly luciferase reporter signal,[10],1.01 ± 0.036
same,TCF/Wnt firefly luciferase reporter signal,[11],1.3 ± 0.078
CC(C)[C@@H](C)/C=C/[C@@H](C)[C@H]1CC[C@H]2C3=CCC4CC(=O)CC[C@]4(C)[C@H]3CC[C@]12C (some centres not stated),cell viability,[1],0.975 ± 0.078
same,cell viability,[2],1.07 ± 0.05
same,cell viability,[3],1.08
same,TCF/Wnt firefly luciferase reporter signal,[4],1.06 ± 0.071
same,TCF/Wnt firefly luciferase reporter signal,[5],1.06 ± 0.021
CCOc1cc2ncc(C#N)c(Nc3ccc(F)c(Cl)c3)c2cc1NC(=O)/C=C/CN(C)C [Pelitinib (EKB-569)],cell viability,[6]; reporter: 7TFP,1.02
same,cell viability,[6]; reporter: TCF4/Wnt,0.875 ± 0.081
same,cell viability,[7],0.878 ± 0.021
same,cell viability,[8],1.28 ± 0.14
same,TCF/Wnt firefly luciferase reporter signal,[9]; reporter: 7TFP,0.837 ± 0.16
same,TCF/Wnt firefly luciferase reporter signal,[9]; reporter: TCF4/Wnt,1.01 ± 0.17
same,TCF/Wnt firefly luciferase reporter signal,[10],0.668 ± 0.071
same,TCF/Wnt firefly luciferase reporter signal,[11],1.08 ± 0.021
COc1ccc(COc2cc3oc(=O)c4cc(C(C)O)ccc4c3cc2OC)cc1 (configuration not stated) [Palomid 529],cell viability,[6]; reporter: 7TFP,1.08 ± 0.028
same,cell viability,[6]; reporter: TCF4/Wnt,1.09 ± 0.021
same,cell viability,[7],1.12 ± 0.092
same,cell viability,[8],0.877 ± 0.044
same,TCF/Wnt firefly luciferase reporter signal,[9]; reporter: 7TFP,1.1 ± 0.021
same,TCF/Wnt firefly luciferase reporter signal,[9]; reporter: TCF4/Wnt,1.16 ± 0.099
same,TCF/Wnt firefly luciferase reporter signal,[10],1.2 ± 0.37
same,TCF/Wnt firefly luciferase reporter signal,[11],1.07 ± 0.099
COc1ccc(C(=O)CC(=O)O)c2c1C=CC(C)(C)O2,cell viability,[1],1 ± 0.013
same,cell viability,[2],0.978 ± 0.19
same,cell viability,[3],0.961 ± 0.098
same,TCF/Wnt firefly luciferase reporter signal,[4],0.991 ± 0.056
same,TCF/Wnt firefly luciferase reporter signal,[5],0.859 ± 0.042
COC(=O)[C@@]1(C)CCC[C@]2(C)c3ccc(O)c(C(C)C)c3CCC12 (some centres not stated),cell viability,[1],1.03 ± 0.028
same,cell viability,[2],0.982 ± 0.096
same,cell viability,[3],1.03 ± 0.028
same,TCF/Wnt firefly luciferase reporter signal,[4],0.892 ± 0.046
same,TCF/Wnt firefly luciferase reporter signal,[5],0.88 ± 0.049
O=C(Nc1ccc(OC(F)(F)F)cc1)c1sccc1NCc1ccnc2ccccc12,cell viability,[6]; reporter: 7TFP,1.01 ± 0.023
same,cell viability,[6]; reporter: TCF4/Wnt,0.924 ± 0.025
same,cell viability,[7],1.21 ± 0.035
same,cell viability,[8],0.971 ± 0.13
same,TCF/Wnt firefly luciferase reporter signal,[9]; reporter: 7TFP,1.08 ± 0.15
same,TCF/Wnt firefly luciferase reporter signal,[9]; reporter: TCF4/Wnt,0.97 ± 0.085
same,TCF/Wnt firefly luciferase reporter signal,[10],0.842 ± 0.62
same,TCF/Wnt firefly luciferase reporter signal,[11],0.864 ± 0.48
CCOc1ccc(C(=O)c2ccc(O)c(O)c2O)cc1,cell viability,[1],0.928 ± 0.13
same,cell viability,[2],0.97 ± 0.18
same,cell viability,[3],1 ± 0.052
same,TCF/Wnt firefly luciferase reporter signal,[4],0.964 ± 0.093
same,TCF/Wnt firefly luciferase reporter signal,[5],1.1 ± 0.071
O=C(O)CN(CC(=O)O)Cc1cc2c(cc1O)Oc1cc(O)c(CN(CC(=O)O)CC(=O)O)cc1C21OC(=O)c2ccccc21,cell viability,[1],0.965 ± 0.03
same,cell viability,[2],0.914 ± 0.089
same,cell viability,[3],0.96 ± 0.053
same,TCF/Wnt firefly luciferase reporter signal,[4],0.909 ± 0.13
same,TCF/Wnt firefly luciferase reporter signal,[5],0.895 ± 0.12
